ATXN viability: reduces viability in counter-screen for ATXN expression inhibitors; AID 651635; S2 cells (HEK-293 line with an ATXN2-luciferase reporter) viability, CellTiter-Fluor protease fluorescence, 24 h; hit rate 0.49% among 400,000; Potency, µM (top dose mostly 56.7 µM), usual class: cytotoxic; note: potency is the fitted concentration of half-maximal effect; nearly all actives have a fitted effect of over 40% in size
USP1 inh: blocks the human USP1/UAF1 deubiquitinase complex; recombinant USP1/UAF1, Ub-Rhodamine cleavage fluorescence; AID 743255; hit rate 0.23% among 390,000; O94782; Potency, µM (doses to about 57.1 µM), without a hit: at the top dose activity change, negative = inhibition, usual class: inhibitors; note: potency is the fitted concentration of half-maximal effect; % is set by controls: 0 for no effect and ±100 for the full control effect; nearly all actives have a fitted effect of over 60% in size
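Step one: compound is pinned into 1nM USP1/UAF1 in HEPES pH 7.8 buffer with TCEP. Step two: 15 min room-temperature incubation. Step three: Ub-Rho (150nM final) starts cleavage, tracked by fluorescence over six one-minute reads.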
USP2a inh: USP2a (human) protease inhibition; Potency, µM (top dose mostly 38.3 µM), for the others: at the top dose activity change, negative = inhibition, most hits filed as inhibitors; hit rate 0.01% among 330,000; USP2 core, Ub-CHOP2 coupled fluorogenic reporter, 485/531;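 note: potency is the fitted concentration of half-maximal effect; plate controls were DMSO wells for no effect and full inhibition by NEM control for full effect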
Target sequence (O75604 whole entry, looked up): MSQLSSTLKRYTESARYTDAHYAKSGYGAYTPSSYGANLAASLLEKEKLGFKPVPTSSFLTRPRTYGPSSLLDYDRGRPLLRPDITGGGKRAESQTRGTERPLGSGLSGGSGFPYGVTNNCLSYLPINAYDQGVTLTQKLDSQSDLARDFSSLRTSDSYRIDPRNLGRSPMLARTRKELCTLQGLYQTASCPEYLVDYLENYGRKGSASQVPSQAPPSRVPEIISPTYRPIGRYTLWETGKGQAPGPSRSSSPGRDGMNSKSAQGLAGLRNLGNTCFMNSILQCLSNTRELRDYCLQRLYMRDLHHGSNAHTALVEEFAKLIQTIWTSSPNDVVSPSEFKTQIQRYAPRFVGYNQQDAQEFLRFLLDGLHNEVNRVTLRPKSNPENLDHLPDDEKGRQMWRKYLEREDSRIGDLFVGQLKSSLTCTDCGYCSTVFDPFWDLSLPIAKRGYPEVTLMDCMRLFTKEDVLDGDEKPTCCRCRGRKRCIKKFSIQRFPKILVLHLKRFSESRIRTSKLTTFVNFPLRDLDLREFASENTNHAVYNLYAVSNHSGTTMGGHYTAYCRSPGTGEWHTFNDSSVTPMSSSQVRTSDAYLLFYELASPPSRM
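USP2 core (10nM final) preincubated 30min RT with compound in 20mM Tris-HCl pH 8.0, 2mM CaCl2, 2mM beta-mercaptoethanol, 0.05% CHAPS; 25nM Ub-CHOP2 plus 25nM reporter substrate added, fluorescence (Ex485/Em531) read after 60min.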
ATXN2 expr inh: reduces ATXN2 reporter expression in HEK-293 cells. HEK-293 ATXN2-luciferase reporter, luminescence, 24 h. Potency, µM (series often up to 57 µM), for inactives: at the top dose activity change, negative = inhibition, usual class: inhibitors. hit rate 0.72% among 360,000. AID 1745845; note: potency is the fitted concentration of half-maximal effect; % is set by controls: 0 for no effect and ±100 for the full control effect; nearly all actives have a fitted effect of over 55% in size
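qHTS (up to 57 uM final) was run with 24 h compound exposure of reporter cells at 37 °C. Each well was multiplexed: SteadyGlo luminescence measured ATXN2-luciferase expression after a fluorogenic Gly-Phe-AFC viability readout (25 uM final).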
IL1B secr inh: inflammasome signaling inhibition, IL-1 beta readout. activity change, % at 57.5 µM. hit rate 4.7% among 360,000. THP-1 LPS/ATP IL-1B secretion, AlphaLISA, 16 h; stronger effect = lower value; in the data active = activity change below about -50%; inconclusive = mostly about -30% to -49%; note: % is set by controls: 0 for no effect and ±100 for the full control effect
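THP-1 cells pretreated 1 hr with compounds (up to 57.5 uM final), then stimulated with LPS (250 ng/mL final) plus ATP (1.25 mM final); secreted IL-1B measured by AlphaLISA after 16 hr, decreased signal indicating inhibition.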
* marks the source's active call; other numbers are inactive results; i = inactive; ? = inconclusive; / = no result given; + = active, no number; [ ] = another dose, or the depositor's remark. This is a sample that favours compounds with a hit; in the whole collection about 4.8% have one here. Unless noted, calls come from the whole dose curve; as a rule, active = well fitted curve in the direction sought with a large enough effect; inconclusive = small, poorly fitted or top-dose-only effect, or another doubt; inactive = no such curve, though single readings can be large; an effect the other way counts as inactive or inconclusive.

SMILES	ATXN viability	USP1 inh	USP2a inh	ATXN2 expr inh	IL1B secr inh
C[C@@H]1CN([C@H](C)CO)S(=O)(=O)c2ccc(Br)cc2O[C@@H]1CN(C)C(=O)Nc1ccc(C(F)(F)F)cc1	22.4µM*	-20.1%	/	?	-70.2*
COc1ccc(C(=O)NCCn2cc(SCC(=O)Nc3ccc(F)cc3)c3ccccc32)cc1	31.6µM*	-18.5%	/	?	/
O=[N+]([O-])c1ccc2c(c1)C(=Nc1ccccc1)c1ccccc1-2	i	-24.4%	/	4.1%	-11.4
O=C(CCc1ccccc1)NNC(=O)Nc1ccc(Cl)cc1	i	-12.2%	2.6%	-28.1%	-1.3
COc1ccc(-c2sc(Nc3ccccc3)n[n+]2-c2ccc(F)cc2)cc1Br	?	3.3%	0.3%	-15.4%	?
Cc1cc(C)n(-c2ccc(C(=O)Nc3ccc(C)c(S(=O)(=O)N(C)C)c3)cc2)n1	i	-21.8%	-5.8%	-14.1%	-77.6*
Cc1cccc2c(=O)cc(CSc3ccccc3NC(=O)c3cccc(Br)c3)[nH]c12	17.8µM*	-15.2%	/	-6.5%	/
Cc1ccc(C(=O)c2c(C)oc3c2C(=O)C(=O)c2ccccc2-3)cc1	/	14.1µM*	2.3%	?	-121.0*
O=C(c1ccc(Cl)cc1)C1CCCN(Cc2ccc(Oc3ncccn3)cc2)C1 (stereo not drawn)	?	1.6%	2.0%	/	-2.9
Cc1ccc(C)c(NC(=O)CN(C)C(=O)c2cc([N+](=O)[O-])ccc2N2CCOCC2)c1	i	?	1.5%	3.3%	-3.1
CCOC(=O)Nc1ccc(Oc2ccccc2)cc1	i	-5.7%	1.0%	42.7%	0.1
CCOC(=O)N1CCN(CC(=O)Nc2nccs2)CC1	i	-12.9%	/	/	8.5
CSc1nc(SCCO)c2sc3nc(-c4ccco4)c4c(c3c2n1)CC(C)(C)OC4	i	-31.6%	10µM*	2.7%	0.0
CCn1c(=O)c2cc(C(=O)NCCC(C)C)sc2c2ccccc21	i	?	-0.4%	-17.9%	?
O=C(O)Cc1c[nH]c2ccccc12	i	16.3%	/	-1.4%	-5.0
NCCCC[C@H]1CN=C(N)N1CCC12CC3CC(CC(C3)C1)C2	i	-21.9%	0.3%	5.6%	-54.7*
O=C(O)/C=C\C(=O)Nc1ccccc1C#Cc1ccc(Br)cc1	i	2.5%	0.0%	40.3%	-98.0*
COC1=CC(=O)C(C2CC(=O)c3c(O)cc(O)cc3O2)=CC1=O (stereo not drawn)	/	?	/	?	-96.9*
Cc1c(C(=O)NCCSCc2cccc(C(F)(F)F)c2)cnn1-c1ccc(Cl)cc1	i	-12.6%	-1.0%	-25.8%	-57.0*
CO[C@@]1(NC(=O)CSC[C@@H](N)C(=O)O)C(=O)N2C(C(=O)O)=C(CSc3nnnn3C)CS[C@@H]21	i	/	/	-5.0%	/
CC(C)(C)c1ccc(OCCNCc2ccccc2)cc1	i	-17.8%	4.3%	-3.9%	-93.0*
CCOC(=O)CSC1=NC(=O)/C(=C\c2ccc(OC(C)=O)cc2)S1	/	6.0%	1.7%	?	-61.6*
CCOC(=O)N1CCC(n2c(=O)[nH]c3cc(Cl)ccc32)CC1	i	/	/	?	/
Cc1ccsc1C(=O)C1CCCN(Cc2cn(C)nc2-c2ccccc2)C1 (stereo not drawn)	i	-9.1%	1.6%	-21.6%	-1.9
COc1cc(C(C)=O)ccc1OCC(O)CN1CCN(c2ccccc2)CC1 (stereo not drawn)	i	-20.2%	-1.4%	1.3%	-15.5
SMILES	ATXN viability	USP1 inh	USP2a inh	ATXN2 expr inh	IL1B secr inh
Oc1ccc(Cl)cc1Nc1nc(NCC2CCCO2)c2ccccc2n1 (stereo not drawn)	?	/	/	-20.7%	/
O=C(c1ccccc1Br)N(Cc1ccccc1)c1ccccc1	i	-14.2%	-3.4%	-17.3%	-57.2*
CCCC(=O)O[C@]1(C(=O)COC(=O)CC)CC[C@H]2[C@@H]3CCC4=CC(=O)CC[C@]4(C)[C@H]3[C@@H](O)C[C@@]21C	i	/	/	4.9%[25.6 µM]	/
CCc1ccccc1NC(=O)Cn1nnc(-c2nc(-c3ccncc3)no2)c1N	/	-18.5%	/	/	/
Oc1ccc2cc(Br)ccc2c1CN1CCCC1	?	-6.4%	0.4%	-10.6%	-57.5*
COc1ccc(-c2oc3c(c2C(=O)OCCCO)C(OCCO)CCC3)cc1 (stereo not drawn)	i	/	/	2.8%	0.0
N#CC1=C(N)C(C#N)(C#N)C(c2cccnc2)C2CCCC=C12 (stereo not drawn)	/	/	5.2%	/	/

Screening results: PubChem, National Center for Advancing Translational Sciences (NCATS)
